Only some compounds are listed: those with a hit (about 3.8% of all), similar ones and a draw of the others.
NALP1 yeast inh: NALP1 inflammasome inhibitors in reconstituted yeast, colorimetric, S. cerevisiae, triplicate retest; S. cerevisiae NALP1/ASC/caspase-1 growth, X-gal OD620, 72 h; inhibition, % at 10 µM; 280,000 compounds, 0.61% hits; in the data active means inhibition mostly above about 24%, no sharp cut-off; inactive means mostly below about 32%
HSP90 inh: HSP90 inhibitors, primary screen, cell lysate, luminescence; 290,000 compounds, 0.91% hits; inhibition, % at 5.6 µM; Heat shock protein HSP 90 (rabbit reticulocyte lysate; luciferase refolding); Rabbit reticulocyte lysate, luciferase refolding luminescence, 3 h;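 active means inhibition above the screen-wide mean plus 3 SD, computed separately per campaign, cut at about 16% in these data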;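 further: 0% = DMSO wells and 100% = 60 µM geldanamycin wells; inhibitors lower the luminescence because luciferase stays unfolded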
HSF1 activator: HSF-1 activators, primary screen, NIH3T3-HGL cells, MG132 stress, luminescence, single point | NIH3T3-HGL HSF-1 luciferase reporter, 8 h; 100% = twice DMSO control signal | activation, % at 9 µM | 300,000 compounds, 1.7% hits | AID 504408, 2011;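 active means mean replicate activation of at least 50% with a set share of replicates each reaching 50%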;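 further: 0% = median of the neutral control wells and 100% = twice that signal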
p-CIP stab down: p/CIP-EGFP fusion destabilizers, primary screen, fluorescence, F442A cells; decrease of EGFP signal, % at 10 µM; AID 1984, 2009; 16 h; 290,000 compounds, 0.01% hits;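 active means EGFP signal decrease of at least 30% at 10 µM or well 3 SD below plate mean, unless failing retest; inactive means the rest, including hits failing retest or dose response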
HSF1 inh: HSF1 inhibitors in luciferase reporter cells, primary screen, cell-based, NIH3T3, luminescence | NIH3T3-HGL HSE-luciferase, MG132-induced, luminescence 8 h; hits give low values | activity change, negative = inhibition, % at 7.5 µM (by protocol) | 300,000 compounds, 0.77% hits | AID 2098, 2009;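 active means more than half of replicate wells show activity change below -50%, luminescence cut by over half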;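 further: luciferase reports HSF-1 transcriptional activity via heat shock element; 0% = median of DMSO wells and -100% = zero luminescence signal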
Hsp70 act: Hsp70 transcriptional activators, primary screen, cell-based, HeLa, Hsp70 promoter luciferase, luminescence, 10 µM; AID 1203, 2008; 200,000 compounds, 0.04% hits; HeLa Hsp70 promoter luciferase reporter; scaled: vehicle 0, proteasome-inhibitor control 100%; activation, % at 10 µM;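 active means activation above the mean across all tested compounds plus 3 SD, cutoff set per campaign, cut at about 5.5% in these data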;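 further: 100% = MG132 at 30 µM as the positive control and 0% = DMSO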
* = called active by the depositor; . = no result shown.

SMILES	NALP1 yeast inh	HSP90 inh	HSF1 activator	p-CIP stab down	HSF1 inh	Hsp70 act
CC(C)N1C(=O)CN(C2CCCCCC2)C(=O)C1c1ccccc1F (stereo not drawn)	16	-1	-64	-2	-56*	0
Cc1cccnc1NC(=S)NC(=O)/C=C/c1ccccc1	5	0	56*	-13	31	0
COc1ccc(-n2nnnc2S(=O)(=O)CC(=O)N2CCCCC2)cc1	-4	-1	.	-4	.	0
Cc1ccccc1NC(=O)c1ccc2c(c1)OCCO2	10	2	-73	-5	-65*	0
Cc1cc(N/N=C/c2ccccc2O)c2ccccc2n1	23	8	38	-2	19	.
Cc1ccc(/C=N/Nc2cccc3cccnc23)c(O)c1	2	1	68*	10	39	0
CCOC(=O)c1c(NC(=O)CSc2nc3ccccc3c(=O)n2-c2ccccc2)sc(C(C)=O)c1C	22	-1	7	5	4	0
Cc1[nH]n(C)c(=O)c1[N+](=O)[O-]	11	5	-14	-3	-3	.
Clc1ccc(SCCn2cncn2)cc1	9	3	-5	-8	-14	0
N#Cc1cnc(Nc2ccc(F)cc2)nc1N	.	-1	72*	-1	31	.
COc1ccccc1-c1cc(C(F)(F)F)nc(S(=O)(=O)CCCC(=O)N2CCCCC2C)n1 (stereo not drawn)	-4	1	79*	-4	82	0
C/C(=N/NC(=O)c1ccc2c(c1)OCCO2)c1ccc([N+](=O)[O-])cc1	-13	-4	-65	-6	-67*	.
Cc1cc(C)c(S(=O)(=O)Nc2cccc(/C=C/C(=O)O)c2)c(C)c1	6	-6	83*	-7	41	0
Nn1c(COc2ccccc2F)nnc1SCC(=O)NC1CCCCC1	.	.	-35	.	-14	.
COCCCNC(=O)CC(NS(=O)(=O)c1ccc(C)cc1)c1ccc(OC)cc1 (stereo not drawn)	-6	-2	-80	0	-77*	0
c1ccc(OCCSc2nnnn2-c2ccccc2)cc1	0	4	69*	-9	46	0
CCc1cccc(CC)c1NC(=O)COC(=O)CC1c2ccccc2CCN1S(=O)(=O)c1ccc(F)cc1 (stereo not drawn)	8	2	62*	-8	31	0
CCOC(=O)c1sc(NC(=O)c2cccc(S(=O)(=O)N3CCc4ccccc43)c2)c(C#N)c1C	.	-2	-4	-30	-5	.
COc1cc(CO)ccc1OCC(=O)N1CCc2ccccc21	13	1	2	-14	2	.
Cc1cccc(NC(=O)C2CCN(S(=O)(=O)c3ccc4c(c3)NC(=O)CO4)CC2)c1C	-4	0	73*	0	24	.
CC(OC(=O)c1nc(Cl)ccc1Cl)C(=O)Nc1ccc2c(c1)OCCO2 (stereo not drawn)	.	.	-5	.	-1	.
Oc1ccc2ccccc2c1CN1CCCC1	11	2	-9	-16	-1	0
CCCc1nc2c(sc3nc4c(cc32)COC(C)(C)C4)c(=O)n1CCN(CC)CC	1	5	7	6	0	0
O=C1Cc2ccccc2C(=O)N1Cc1cccc(Cl)c1	0	16*	4	-2	-5	.
COc1ccc(/C=C2\SC(=S)N(CCC(=O)Nc3ccc(O)cc3)C2=O)cc1	6	1	11	-5	2	.
CC(=O)c1cccc(OCCN2C(=O)NC(C)(C)C2=O)c1	13	-1	10	19	2	0
COc1ccc(-c2oc3ccccc3c2C(=O)OCc2ccccc2)cc1	6	4	6	-13	-7	.
